Compound activity as filed in PubChem.
In the library only some 19% were active in any assay of this set; here they are far more common.
ASM inhibitor = inhibitors of human secretory acid sphingomyelinase. P17405. placental ASM, HMU-PC fluorogenic substrate, 60 min. Potency, µM (series often up to 57.5 µM), for the others: top-dose activity change, negative = inhibition, most hits filed as inhibitors. hit rate 0.006% among 340,000. AID 504937; further: potency means the concentration at half of the fitted maximal effect
Target sequence (P17405 47-631 limits assumed): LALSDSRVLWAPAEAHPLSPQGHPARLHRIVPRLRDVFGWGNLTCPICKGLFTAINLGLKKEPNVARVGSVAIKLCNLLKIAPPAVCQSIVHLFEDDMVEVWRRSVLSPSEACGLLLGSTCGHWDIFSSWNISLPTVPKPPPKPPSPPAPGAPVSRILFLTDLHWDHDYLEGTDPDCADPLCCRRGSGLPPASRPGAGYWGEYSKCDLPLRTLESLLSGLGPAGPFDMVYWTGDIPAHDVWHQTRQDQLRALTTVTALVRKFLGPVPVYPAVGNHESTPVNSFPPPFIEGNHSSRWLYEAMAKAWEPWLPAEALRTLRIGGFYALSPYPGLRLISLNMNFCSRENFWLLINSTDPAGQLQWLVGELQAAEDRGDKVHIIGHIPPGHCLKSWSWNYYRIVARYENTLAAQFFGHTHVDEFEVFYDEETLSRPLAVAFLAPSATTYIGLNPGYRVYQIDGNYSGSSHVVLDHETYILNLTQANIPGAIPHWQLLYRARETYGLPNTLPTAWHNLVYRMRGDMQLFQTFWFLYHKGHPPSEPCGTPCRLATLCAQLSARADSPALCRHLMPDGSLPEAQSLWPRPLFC
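Fluorescence read-out (Ex 386 nm, Em 447 nm) after stopping the reaction at pH 10. Enzyme: ASM from human placenta; substrate HMU-PC0, 9 uM final; 60 min, 37 °C. Compound preincubation 10 min, ambient temperature.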
TDP1 cell noCPT = qHTS for Inhibitors of human tyrosyl-DNA phosphodiesterase 1 (TDP1): qHTS in cells in absence of CPT. DT40 Tdp1-/- hTDP1 cells, no CPT, ATP luminescence, 48 h. Potency, µM (highest dose often 46.2 µM), for inactives: at the highest dose activity change, negative = growth inhibition, usual class: inhibitors. hit rate 15% among 420,000; further: potency means the concentration at half of the fitted maximal effect; on the % scale 0 is the no-effect control and ±100 the full control effect; nearly all actives have a fitted effect of over 55% in size
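Readout: luminescence from CellTiter-Glo after 30 min in the dark at RT. Cells: DT40 Tdp1-/- with stable hTDP1, 400/well. Exposure: compounds alone, ≥48 hr, 37 °C.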
DT40 TDP1 CPT = DT40-hTDP1 cell growth loss with CPT | chicken DT40 Tdp1-/-;hTDP1 cells + 20 nM CPT, ATP luminescence, 48 h | Potency, µM (doses to about 46.2 µM), without a hit: at the top dose activity change, negative = growth inhibition, actives largely listed as inhibitors | hit rate 12% among 420,000 | AID 686979; further: potency means the concentration at half of the fitted maximal effect; on the % scale 0 is the no-effect control and ±100 the full control effect; nearly all actives have a fitted effect of over 55% in size
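Chicken DT40 Tdp1-/- cells complemented with human TDP1, 400 cells/well, exposed to compounds plus 20 nM camptothecin for at least 48 h at 37 C; viability read as ATP content by CellTiter-Glo luminescence.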
TGFb SMAD3 inh = inhibitors of TGF-b signaling. HepG2 CAGA-GFP TGF-b/SMAD3 reporter, GFP fluorescence, 18 h; TGF-beta stimulated, 500 pg/mL final. Potency, µM (titrated, usually from 46.1 µM), for the others: at the highest dose activity, negative = inhibition, actives largely listed as inhibitors. hit rate 1.2% among 410,000; further: potency means the concentration at half of the fitted maximal effect; on the % scale 0 is the no-effect control and ±100 the full control effect; nearly all actives have a fitted effect of over 65% in size
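Read-out: total well GFP (ex488/em500-530) summed from mean per-cell fluorescence. Cells: HEPG2 CAGA-GFP, 1% FBS DMEM, 18 h at 37 degrees C with 500 pg/mL final TGF-beta. Unstimulated wells served as the full-inhibition control; stimulated DMSO wells = 0%.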
HepG2 viability = HepG2 cytotoxicity, counter-screen for TGF-b inhibitors. HepG2 CAGA-GFP viability, ATP luminescence, 18 h. Potency, µM (titrated, usually from 46.1 µM), for inactives: at the highest dose activity change, negative = cytotoxicity, usual class: cytotoxic. hit rate 0.76% among 410,000; further: potency means the concentration at half of the fitted maximal effect
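CellTiter-Glo luminescence gave cytotoxicity after 18 hours at 37 degrees C. The cells were HepG2 CAGA-GFP in 1% FBS DMEM, stimulated with 500 pg/mL TGF-beta after compound addition. %Activity was normalised to no-cell wells (complete cell-killing) and DMSO (no toxicity), and curves were fitted and classified.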
IL1B secr inh = inflammasome signaling inhibition, IL-1 beta readout; THP-1 LPS/ATP IL-1B secretion, AlphaLISA, 16 h; hits give low values; activity change, % at 57.5 µM; hit rate 4.7% among 360,000; in the data active means activity change below about -50%; inconclusive means mostly about -30% to -49%; further: on the % scale 0 is the no-effect control and ±100 the full control effect
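THP-1 cells pretreated 1 hr with compounds (up to 57.5 uM final), then stimulated with LPS (250 ng/mL final) plus ATP (1.25 mM final); secreted IL-1B measured by AlphaLISA after 16 hr, decreased signal indicating inhibition.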
* = called active by the depositor; ? = inconclusive; · = not tested or not shown. Unless noted, the call rests on the fitted dose curve; in most records, active means well fitted curve in the direction sought with a large enough effect; inconclusive means small, poorly fitted or top-dose-only effect, or another doubt; inactive means no such curve, though single readings can be large; an effect the other way counts as inactive or inconclusive.

SMILES | ASM inhibitor | TDP1 cell noCPT | DT40 TDP1 CPT | TGFb SMAD3 inh | HepG2 viability | IL1B secr inh
Cc1cc(C)n2c(Nc3ccc4c(c3)OCCO4)c(C(C)C)nc2n1 | · | 5.8µM* | 8.2µM* | · | · | 89
Cc1ccc(NC(=O)c2nc(S(C)(=O)=O)ncc2N(Cc2ccco2)Cc2cccs2)cc1C | · | ? | ? | -3% | -3% | ·
COC(=O)c1ccc(S(=O)(=O)N2CCCN(Cc3cccc(Br)c3F)CC2)n1C | 4% | ? | ? | ? | -18% | ?
Cc1cc(C(=O)Nc2ccc(-n3c(C)nc4ccccc4c3=O)cc2)ccc1[N+](=O)[O-] | · | ? | ? | -14% | -2% | ·
Cc1ccc(C)c(Cn2c(C3CC(=O)N(c4ccccc4C)C3)nc3ccccc32)c1 (configuration not stated) | · | 21µM* | 23µM* | ? | -22% | ·
CCCCNC(=O)CN1C(=O)CSc2ccc(S(=O)(=O)N3CCC(C)CC3)cc21 | · | -18% | ? | ? | -34% | ·
COc1cccc(CNc2ncnc3c2nnn3C)c1 | · | ? | ? | 1% | -11% | ·
CC(C)CCCCCCc1ccc(O)cc1 | · | ? | -21% | · | · | ·
Cc1ccc(OCc2nc3ccccc3n2CC(C)C)cc1 | · | 23µM* | ? | -16% | 2% | ·
CN(CC(=O)Nc1ccc(F)c(F)c1F)C(=O)c1ccc2c(c1)NC(=O)CS2 | 2% | ? | ? | 6% | 20% | 47
CCOC(=O)Cn1c(=O)cc(C)c2ccccc21 | 5% | 12µM* | 8.2µM* | 8% | 7% | -10
O=C(CN1CCN(c2ccccc2F)CC1)c1ccc(O)c(O)c1 | 5% | 10µM* | 23µM* | -16% | 4% | 80
Cc1cccc(NC2=C(NCCO)C(=O)c3ccccc3C2=O)c1 | -4% | 21µM* | 16µM* | ? | -19% | -57*
Cc1cc(Br)ccc1S(=O)(=O)NCc1ccccc1 | 4% | 1% | -27% | ? | -3% | -14
Cc1nn(C)c(C)c1CCC(=O)N1CCCC(C(=O)c2cccc(OC(C)C)c2)C1 (configuration not stated) | -3% | ? | 18µM* | -18% | -21% | 1
C[C@@]12C(=O)N(Cc3ccco3)CC(=O)N1[C@H]1c3cc(Cl)ccc3OC[C@@H]1[C@@H]2c1ccccc1 | -4% | ? | ? | -17% | -12% | ?
CCN(CC)S(=O)(=O)c1ccc(-c2nnc(SCC(=O)N3c4ccccc4CC3C)o2)cc1 (configuration not stated) | -3% | 21µM* | 21µM* | 0% | -2% | 6
COc1ccc2ccc3c(c2c1)N=CC1(O3)N(C)c2ccccc2C1(C)C (configuration not stated) | 20% | 23µM* | ? | 7.9µM* | -48% | -2
CCCC(NS(=O)(=O)c1ccc(-c2ccc(=O)[nH]n2)s1)c1cccs1 (configuration not stated) | -8% | ? | -3% | -6% | -26% | -16
Fc1ccc(NCc2cccn2-c2nnc(N3CCOCC3)s2)cc1 | · | -27% | -18% | -8% | -17% | ·
COc1ccccc1NC(=O)C(=O)NNS(=O)(=O)c1ccc2ccccc2c1 | -7% | 26µM* | 23µM* | ? | -21% | 0
